Reference: PubChem BioAssay (NCI)
The panel holds about 79,000 compounds, 15% with a hit somewhere; the sample as a whole holds those more often. Activity calls are given as the source filed them. No stated cut-off is given here; in the data, active means growth inhibition above about 70%; inactive means the rest.

Assays:
[1] = NCI Yeast Anticancer Drug Screen. Data for the rad50 strain (AID 155);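 further: 0% = growth of vehicle-only cultures of the same strain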; conditions: S. cerevisiae rad50 strain growth inhibition; at 50.0 µM; hits give high values
Procedure, shortened: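 Compounds were tested on a yeast strain with an engineered DNA damage repair alteration; the reported value is growth inhibition normalised to vehicle treatment.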

[2] = NCI Yeast Anticancer Drug Screen. Data for the mec2-1 strain (AID 157); conditions: S. cerevisiae mec2-1 strain, at 50.0 µM, hits give high values
Procedure, shortened: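 Vehicle-treated cultures served as reference for growth inhibition of compound-exposed mec2-1 yeast.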

[3] = NCI Yeast Anticancer Drug Screen. Data for the sgs1 mgt1 strain (AID 161);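 further: 0% = growth of cultures given vehicle only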; conditions: S. cerevisiae sgs1 mgt1 strain, at 50.0 µM, hits give high values
Procedure, shortened: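 Genetically altered yeast, compound exposure, growth inhibition relative to vehicle.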

[4] = NCI Yeast Anticancer Drug Screen. Data for the cln2 rad14 strain (AID 165);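 further: 0% = growth equal to vehicle treated cultures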; conditions: S. cerevisiae cln2 rad14 strain, at 50.0 µM, hits give high values
Procedure, shortened: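 Each compound was tested on cln2 rad14 yeast. Inhibition of growth was calculated against vehicle-exposed controls.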

[5] = NCI Yeast Anticancer Drug Screen. Data for the bub3 strain (AID 167); conditions: S. cerevisiae bub3 mutant strain, at 50.0 µM, hits give high values
Procedure, shortened: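 Growth of a checkpoint-deficient yeast mutant is measured after compound exposure. Values represent inhibition relative to vehicle.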

[6] = NCI Yeast Anticancer Drug Screen. Data for the mlh1 rad18 strain (AID 175); conditions: S. cerevisiae mlh1 rad18 strain growth inhibition; at 50.0 µM; hits give high values
Procedure, shortened: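 Vehicle-treated cultures served as the reference for growth inhibition in a yeast strain carrying DNA damage repair alterations exposed to each compound.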

Measured: growth inhibition

C=CCNC(=S)Nc1cccc(O)c1
inactive: [1] -8.05% | [2] -11.6% | [3] -11.6% | [4] -31.8% | [5] -10.9% | [6] -2.55%

CCOC(=O)Cc1ccc(OC)c(OC)c1
inactive: [1] 3.45% | [2] -7.05% | [3] 3.9% | [4] -17.1% | [5] -2.8% | [6] 1.4%

COc1ccc(/C=N/NC(=O)c2ccccc2OC)cc1
inactive: [1] 1.85% | [2] 19.6% | [3] 29.9% | [4] -11.5% | [5] -10.8% | [6] 36.1%

C/C=C(\C)C(=O)OC1C2C(C)=CC(=O)C(O)C2(C)C2C3(O)OCC24C1OC(=O)C(OC(C)=O)C4C(C)C3O (stereo not given)
active: [1] 91.9% | [2] 93.3% | [3] 92.8% | [4] 91.8% | [5] 91.7% | [6] 91.6%

Cc1cccc(Cl)c1NC(=O)C(Cl)Cl
inactive: [1] 6.35% | [2] 9.75% | [3] 8% | [4] 4.55% | [5] 17.3% | [6] 14.9%

Cc1ccc(C(=O)Nc2ccc([N+](=O)[O-])cc2)cc1
inactive: [1] 4.2% | [2] -6.75% | [3] -0.35% | [4] -2.75% | [5] -5.35% | [6] -2.95%

CN(C)CCC(=O)c1ccc(C(=O)CCN(C)C)cc1
inactive: [1] -0.4% | [2] 25.6% | [3] -17.1% | [4] -14.8% | [5] -16.2% | [6] -21.2%

CNC(=O)c1ccccc1Sc1ccccc1
inactive: [1] -4.25% | [2] -15.8% | [3] -16.3% | [4] -34.8% | [5] 0.2% | [6] 3.15%

Ic1ccccc1/C=C/c1ccccn1
inactive: [1] 14.6% | [2] 11.3% | [3] 28.7% | [4] -54.6% | [5] 31.8% | [6] -0.2%

O=C(COc1ccc(Cl)cc1Cl)Nc1ccc2ccccc2c1S(=O)(=O)O
inactive: [1] 6.45% | [2] 2.2% | [3] 12.5% | [4] -5.95% | [5] 8.4% | [6] 3.6%

Cc1ccc(N(C(=O)Nc2ccc(F)c(Cl)c2)C2=NCC(C)S2)cc1 (stereo not given)
inactive: [1] -57.5% | [2] -14.4% | [3] -45% | [4] -13.7% | [5] -5.05% | [6] -51.4%

CCOC(=O)C(NC(=O)CC)(Nc1ccc(S(=O)(=O)Nc2onc(C)c2C)cc1)C(F)(F)F (stereo not given)
inactive: [1] -6.35% | [2] -15.4% | [3] -8.85% | [4] 15.6% | [5] -6.4% | [6] -17.4%

COc1cc(C(=O)O)c(Cc2ccccc2)c(OC)c1O
inactive: [1] 9.8% | [2] 5.95% | [3] 1.05% | [4] 5.6% | [5] 9.05% | [6] -3.2%

CC(=O)O[C@H]1CCN2C(=O)C=CC(OCc3ccccc3)C12 (stereo not given in full)
inactive: [1] 3.8% | [2] -15.3% | [3] 11.1% | [4] 13.2% | [5] -5.95% | [6] 3.6%

O=C(O)C(C(=O)O)C1CCCCC1
inactive: [1] -14.6% | [2] -20.6% | [3] -20.6% | [4] -0.95% | [5] -6.5% | [6] -15.8%

O=C1CCC(=O)Nc2ccc3nc4ccccc4c(c3c2)SCCCCCCCCCCCCSc2c3ccccc3nc3ccc(cc23)N1
inactive: [1] -22.4% | [2] -15.2% | [3] -15.2% | [4] -36.4% | [5] -8.4% | [6] -0.85%

O=C(Oc1ccc[nH]c1=O)C1CCC1
inactive: [1] -15.3% | [2] 3% | [3] -0.55% | [4] 2.7% | [5] 12.8% | [6] -4.75%

O=C1c2ccccc2C(=O)c2[nH]ncc21
inactive: [1] 18.4% | [2] 13.8% | [3] -3.25% | [4] -61.6% | [5] 10.1% | [6] -1.8%

CC1CN(C(=O)Cn2cnc([N+](=O)[O-])n2)CC(C)O1 (stereo not given)
inactive: [1] 7.65% | [2] 14.2% | [3] 2.75% | [4] 65.2% | [5] 29.8% | [6] 12.7%

CCN(CC)c1c(C)nnn1C1OC(COC(C)=O)C(OC(C)=O)C(OC(C)=O)C1OC(C)=O (stereo not given)
inactive: [1] -0.8% | [2] -10.9% | [3] -19.9% | [4] 3.15% | [5] 11.8% | [6] -12%
